This note sets out measurements from PubChem BioAssay (Tox21).

A short description of test [1]: qHTS assay for small molecules that induce genotoxicity in human embryonic kidney cells expressing luciferase-tagged ATAD5 (AID 651632). Note: nearly all actives have a fitted effect of over 15% in size. The method in brief: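 ATAD5-luc HEK293T, 2,000 cells/well; cpd or DMSO pin-transferred; 16 hr, 37C/5% CO2; Amplite 30 min RT; luminescence.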
The nature of test [2]: qHTS assay for small molecule agonists of the p53 signaling pathway - cell viability (AID 651633; calls by dose curve;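 note: p53RE-bla HCT reporter cells with a stable beta-lactamase p53 reporter; series mostly up to about 83 µM; nearly all actives have a fitted effect of over 30% in size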). The method in brief:
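p53RE-bla cells were treated with compound for 16 hours at 37 C. Cytotoxicity was then measured as CellTiter-Glo luminescence after 30 min at room temperature.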

A short description of test [3]: qHTS assay for small molecule disruptors of the mitochondrial membrane potential - cell viability (AID 720634; calls by dose curve;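 note: human HepG2 liver cancer cells; series mostly up to about 83 µM; nearly all actives have a fitted effect of over 20% in size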). The method in brief: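 Cells: HepG2, 2,000/well, attached overnight. Compound 1 hr, 37 C/5% CO2. +m-MPI dye, +CellTiter-Glo 30 min RT. Readout: luminescence (ATP).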
Test [4] is described as follows: qHTS assay to test for compound auto fluorescence at 535 nm (green) in HepG2 cells (AID 720675).
Test [5] is described as follows: qHTS assay to test for compound auto fluorescence at 460 nm (blue) in HEK293 cells (AID 720678). In outline:
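Cells were seeded and left to adhere for 4-5 hr at 37C. Compounds were then pin-transferred. After an overnight incubation at 37C under 5% CO2, intrinsic fluorescence at 405/460 nm was measured and referenced to triamterene.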

Test [6] is described as follows: qHTS assay to test for compound auto fluorescence at 590 nm (red) in HEK293 cells (AID 720679). The method in brief:
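Each well held 2,000 HEK293 cells in medium containing 10% dialyzed FBS. Following 4-5 hr attachment at 37C, 23 nL test compound or DMSO was added; plates sat overnight, and red fluorescence (540/590nm) was recorded.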

Test [7] is described as follows: qHTS assay to test for compound auto fluorescence at 460 nm (blue) in HEK293 cell free culture (AID 720681). The method in brief:
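Compounds were added to cell-free DMEM with 10% FBS and fluorescence read directly. The blue channel used 405 nm excitation and 460 nm emission, with triamterene as the reference fluorophore.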

The nature of test [8]: qHTS assay to test for compound auto fluorescence at 590 nm (red) in HepG2 cell free culture (AID 720684). The method in brief:
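Compound was pinned into wells holding MEM with 10% FBS and no cells, and red fluorescence was read at Ex/Em 540/590 nm. Signal is expressed as auto fluorescence equivalency relative to Rose Bengal sodium.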

The nature of test [9]: qHTS assay to test for compound auto fluorescence at 460 nm (blue) in HepG2 cell free culture (AID 720685). In outline: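 Compound (23 nL) or DMSO pinned into cell-free MEM with 10% FBS; blue fluorescence read at 405/460 nm excitation/emission, expressed as auto-fluorescence equivalency to triamterene.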
A short description of test [10]: qHTS assay to test for compound auto fluorescence at 535 nm (green) in HepG2 cell free culture (AID 720686).
The nature of test [11]: qHTS assay to test for compound auto fluorescence at 460 nm (blue) in HepG2 cells (AID 720687). In outline: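 HepG2 cells in MEM with 10% FBS, attached overnight at 37 C, were exposed to compound or DMSO for 1 hr at 37 C, 5% CO2. Blue fluorescence was read at 405/460 nm, with triamterene as reference fluorophore.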
A short description of test [12]: qHTS assay for identifying genotoxic compounds that show differential cytotoxicity against isogenic chicken DT40 cell lines with known DNA damage response pathways - wild type cell line (AID 743012). Note: nearly all actives have a fitted effect of over 60% in size. In outline: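 Wild type DT40, 300 cells/well, ~0.5 h settle at 37 C/5% CO2; compounds in DMSO added by pintool; 40 h at 37 C/5% CO2; CellTiter-Glo, 30 min RT; luminescence.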

Test [13] in a line: qHTS assay for identifying genotoxic compounds that show differential cytotoxicity against isogenic chicken DT40 cell lines with known DNA damage response pathways - Rad54/Ku70 mutant cell line (AID 743015). Note: nearly all actives have a fitted effect of over 60% in size.
The nature of test [14]: qHTS assay to identify small molecule antagonists of the androgen receptor (AR) signaling pathway - cell viability counter screen (AID 743033; note: nearly all actives have a fitted effect of over 45% in size).
Test [15] in a line: qHTS assay to identify small molecule antagonists of the androgen receptor (AR) signaling pathway using the MDA cell line - cell viability counter screen (AID 743041; note: nearly all actives have a fitted effect of over 45% in size). The method in brief: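 MDA-kb2 AR-luc cells (MMTV-luciferase, AR/GR responsive) treated with compounds plus R1881 agonist for 16 h at 37C. CellTiter-Fluor added at 15.5 h; fluorescence read after 30 min in the same wells.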

Test [16] can be described thus: qHTS assay to identify small molecule antagonists of the estrogen receptor alpha (ER-alpha) signaling pathway - cell viability counter screen (AID 743074; calls by dose curve;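 note: HEK293 cells carrying ER-alpha-UAS-bla reporter stimulated with 17beta-estradiol; nearly all actives have a fitted effect of over 45% in size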).
In the next test the target is Aromatase (Homo sapiens) (UniProt P11511). Put plainly: qHTS assay to identify aromatase inhibitors (AID 743083). Note: nearly all actives have a fitted effect of over 55% in size. Note: potency is the fitted concentration of half-maximal effect.
Aromatase (Homo sapiens), sequence (P11511 whole entry, looked up): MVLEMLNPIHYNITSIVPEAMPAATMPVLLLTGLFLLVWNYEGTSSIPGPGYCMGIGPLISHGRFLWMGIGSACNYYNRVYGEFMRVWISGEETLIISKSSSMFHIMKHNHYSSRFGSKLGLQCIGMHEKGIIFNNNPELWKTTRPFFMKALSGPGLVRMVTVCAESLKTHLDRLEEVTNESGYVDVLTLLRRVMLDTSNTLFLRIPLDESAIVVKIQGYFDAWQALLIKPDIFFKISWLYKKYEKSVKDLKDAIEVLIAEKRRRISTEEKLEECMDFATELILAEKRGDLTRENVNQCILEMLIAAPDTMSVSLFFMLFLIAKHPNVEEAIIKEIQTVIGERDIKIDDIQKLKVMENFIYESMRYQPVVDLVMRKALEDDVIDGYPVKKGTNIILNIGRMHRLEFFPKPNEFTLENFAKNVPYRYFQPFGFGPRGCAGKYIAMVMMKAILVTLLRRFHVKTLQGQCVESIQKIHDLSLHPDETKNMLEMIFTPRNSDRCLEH
Test [17] in a line: qHTS assay to identify aromatase inhibitors - cell viability counter screen (AID 743084).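 Note: cells stimulated with testosterone during compound exposure; nearly all actives have a fitted effect of over 55% in size.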
Test [18] addresses Aryl hydrocarbon receptor (Homo sapiens) (UniProt P35869). The test is described as follows: qHTS assay to identify small molecule that activate the aryl hydrocarbon receptor (AhR) signaling pathway (AID 743085). Note: nearly all actives have a fitted effect of over 15% in size. Note: potency is the fitted concentration of half-maximal effect. In outline: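 HepG2 cells stably carrying a 20-DRE firefly luciferase reporter (HG2L7.5c1) treated with compound for 24 hr at 37C. Luciferase read by ONE-Glo luminescence, with CellTiter-Fluor viability read first.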

The nature of test [19]: qHTS assay to test for compound auto fluorescence at 535 nm (green) in HEK293 cell free culture (AID 720682). In outline:
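Green-label autofluorescence (485 nm excitation, 535 nm emission) measured on compound added to cell-free culture medium (DMEM, 10% FBS). Output is expressed relative to fluorescein.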

Records with an inconclusive call do not appear. Activity calls are given as the source filed them. Unless noted, calls come from the whole dose curve; as a rule, active = well fitted curve in the direction sought with a large enough effect in the repeat runs; inconclusive = weak or mixed curves; inactive = no such curve, though single readings can be large; an effect the other way counts as inactive or inconclusive.

Aryl hydrocarbon receptor (Homo sapiens), sequence (P35869 whole entry, looked up): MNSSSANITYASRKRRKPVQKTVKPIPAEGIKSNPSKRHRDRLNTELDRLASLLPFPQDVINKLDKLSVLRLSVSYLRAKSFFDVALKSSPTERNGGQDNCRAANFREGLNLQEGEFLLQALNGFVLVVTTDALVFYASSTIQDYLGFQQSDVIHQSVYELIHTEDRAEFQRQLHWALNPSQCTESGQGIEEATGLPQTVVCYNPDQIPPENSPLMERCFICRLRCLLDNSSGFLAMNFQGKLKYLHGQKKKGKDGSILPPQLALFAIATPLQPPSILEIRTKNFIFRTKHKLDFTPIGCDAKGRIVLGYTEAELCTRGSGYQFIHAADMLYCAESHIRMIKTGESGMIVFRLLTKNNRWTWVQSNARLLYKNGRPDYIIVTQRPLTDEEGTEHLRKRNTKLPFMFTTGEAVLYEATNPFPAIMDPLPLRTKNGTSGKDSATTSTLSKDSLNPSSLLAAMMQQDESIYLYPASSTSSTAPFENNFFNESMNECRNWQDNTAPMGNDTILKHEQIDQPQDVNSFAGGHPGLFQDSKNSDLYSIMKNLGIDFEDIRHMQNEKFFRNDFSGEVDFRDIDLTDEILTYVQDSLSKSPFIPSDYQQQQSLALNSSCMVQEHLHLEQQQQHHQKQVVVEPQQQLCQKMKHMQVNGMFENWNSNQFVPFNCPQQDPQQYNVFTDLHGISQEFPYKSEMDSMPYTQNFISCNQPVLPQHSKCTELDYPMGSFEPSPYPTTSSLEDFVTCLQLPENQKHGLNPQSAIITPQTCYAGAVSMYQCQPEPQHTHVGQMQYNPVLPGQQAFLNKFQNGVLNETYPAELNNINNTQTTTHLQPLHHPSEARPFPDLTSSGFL

`CCCC(C)(COC(N)=O)COC(=O)NC1CC1` (stereo unspecified): the Potency result in test [1], in test [2], in test [3], in [4], in [5] and in [7] was “inactive” throughout. Moreover, the Potency entry in test [9], in [10], in test [11], in [12], in test [13] and in test [14] was “inactive” in each case. The Potency result (in test [15]; in [16]; in the test with Aromatase (Homo sapiens); in test [17]; in [18]) was “inactive” in each case. Moreover, the call in test [6] and in [8] was inactive.

As to `CC(=O)OC(C)=O`, the Potency entry in test [18] is “inactive”.

`C=CCN(C1=NCCN1)c1c(Cl)cccc1Cl`: the Potency entry in [1], in test [2], in [3], in test [4], in test [5] and in test [7] was “inactive” each time. In addition, the Potency entry in test [19], in test [9], in [10], in test [11], in test [12] and in [13] was “inactive” in each case. The Potency result (in test [14]; in [15]; in test [16]; with Aromatase (Homo sapiens); in [17]; in [18]) was “inactive” throughout. Further, the compound was classed as inactive in [6] and in test [8].

As to `COc1ccc(CCN2CCC(Nc3nc4ccccc4n3Cc3ccc(F)cc3)CC2)cc1`, the Potency with Aromatase (Homo sapiens) is 21.1 µM (active).

`O=C(Cl)c1cccc(C(=O)Cl)c1`: the Potency result (with Aromatase (Homo sapiens); in test [18]) was “inactive” throughout.

Take `CNC(=O)Oc1ccc2c(c1)[C@]1(C)CCN(C)[C@@H]1N2C`: the Potency result (with Aromatase (Homo sapiens); in [18]) was “inactive” throughout.

As to `CN=C1CN(O)C(c2ccccc2)=c2cc(Cl)ccc2=N1`, the Potency entry in [1], in test [2], in test [3], in test [4], in [5] and in test [7] was “inactive” each time. Further, the Potency entry in [9], in test [10], in [11], in test [12], in test [13] and in [14] was “inactive” throughout. Moreover, the Potency result (in [15]; in test [16]; with Aromatase (Homo sapiens); in [17]; in test [18]) was “inactive” throughout. Also, the outcome in test [6] and in test [8] was inactive.

For the compound `CCOc1ccc2c3c1O[C@H]1[C@@H](O)C=C[C@H]4[C@@H](C2)N(C)CC[C@@]341`, the Potency entry in [1], in test [2], in test [3], in test [4], in test [5] and in test [7] was “inactive” each time. Moreover, the Potency entry in test [19], in test [9], in test [10], in test [11], in test [12] and in test [13] was “inactive” each time. Moreover, the Potency entry (in test [14]; in test [15]; in test [16]; in the test with Aromatase (Homo sapiens); in [17]) was “inactive” in each case. The outcome in [6] and in test [8] was inactive.

In the case of `CC(C)(C)OCC1CO1` (stereo unspecified), in the test with Aromatase (Homo sapiens), the Potency entry was “inactive”.

For `c1ccc2c(c1)ccc1ncccc12`, the Potency result (with Aromatase (Homo sapiens); in test [18]) was “inactive” in each case.

For `COc1ccc(C)cc1N`, the Potency entry (in the test with Aromatase (Homo sapiens); in [18]) was “inactive” each time.

As to `Clc1ccc(Cl)c(Cl)c1Cl`, the Potency entry (in the test with Aromatase (Homo sapiens); in test [18]) was “inactive” throughout.

With `Nc1ccc(N)c2ccccc12`, the Potency with Aromatase (Homo sapiens) was 3.06 µM (active); in [18], 968 nM (active).

On to `Brc1c2ccccc2cc2ccccc12`, for which the Potency result (with Aromatase (Homo sapiens); in [18]) was “inactive” throughout.

Take `Clc1cc(Cl)c(Cl)cc1Cl`: the Potency entry (with Aromatase (Homo sapiens); in test [18]) was “inactive” throughout.

As for `CCC1(C)CC(=O)NC(=O)C1`, the Potency result in [1], in test [2], in test [3], in test [4], in test [5] and in test [7] was “inactive” throughout. In addition, the Potency result in test [19], in [9], in test [10], in test [11], in [12] and in test [13] was “inactive” throughout. For the same compound, the Potency result (in test [14]; in [15]; in test [16]; in the test with Aromatase (Homo sapiens); in [17]; in test [18]) was “inactive” throughout. Further, the call in test [6] and in [8] was inactive.
